Consider 68 molecules from ChEMBL document CHEMBL4808148, “HDAC6 screening dataset using tau-based substrate in an enzymatic assay yields selective inhibitors and activators” (2021).

SMILES strings stand for the structures. “And” between values parts separate entries of the source, which are not always exact repeats. Equal entries are not always repeated. Among all 5,600 compounds or so, about 390 (7%) showed an effect of 50% or more. Many of the other results were omitted from the sample, so strong results are more common in it than they were.

The target in this test is T1, Protein deacetylase HDAC6 (Homo sapiens) (UniProt Q9UBN7).
T1 sequence (whole entry): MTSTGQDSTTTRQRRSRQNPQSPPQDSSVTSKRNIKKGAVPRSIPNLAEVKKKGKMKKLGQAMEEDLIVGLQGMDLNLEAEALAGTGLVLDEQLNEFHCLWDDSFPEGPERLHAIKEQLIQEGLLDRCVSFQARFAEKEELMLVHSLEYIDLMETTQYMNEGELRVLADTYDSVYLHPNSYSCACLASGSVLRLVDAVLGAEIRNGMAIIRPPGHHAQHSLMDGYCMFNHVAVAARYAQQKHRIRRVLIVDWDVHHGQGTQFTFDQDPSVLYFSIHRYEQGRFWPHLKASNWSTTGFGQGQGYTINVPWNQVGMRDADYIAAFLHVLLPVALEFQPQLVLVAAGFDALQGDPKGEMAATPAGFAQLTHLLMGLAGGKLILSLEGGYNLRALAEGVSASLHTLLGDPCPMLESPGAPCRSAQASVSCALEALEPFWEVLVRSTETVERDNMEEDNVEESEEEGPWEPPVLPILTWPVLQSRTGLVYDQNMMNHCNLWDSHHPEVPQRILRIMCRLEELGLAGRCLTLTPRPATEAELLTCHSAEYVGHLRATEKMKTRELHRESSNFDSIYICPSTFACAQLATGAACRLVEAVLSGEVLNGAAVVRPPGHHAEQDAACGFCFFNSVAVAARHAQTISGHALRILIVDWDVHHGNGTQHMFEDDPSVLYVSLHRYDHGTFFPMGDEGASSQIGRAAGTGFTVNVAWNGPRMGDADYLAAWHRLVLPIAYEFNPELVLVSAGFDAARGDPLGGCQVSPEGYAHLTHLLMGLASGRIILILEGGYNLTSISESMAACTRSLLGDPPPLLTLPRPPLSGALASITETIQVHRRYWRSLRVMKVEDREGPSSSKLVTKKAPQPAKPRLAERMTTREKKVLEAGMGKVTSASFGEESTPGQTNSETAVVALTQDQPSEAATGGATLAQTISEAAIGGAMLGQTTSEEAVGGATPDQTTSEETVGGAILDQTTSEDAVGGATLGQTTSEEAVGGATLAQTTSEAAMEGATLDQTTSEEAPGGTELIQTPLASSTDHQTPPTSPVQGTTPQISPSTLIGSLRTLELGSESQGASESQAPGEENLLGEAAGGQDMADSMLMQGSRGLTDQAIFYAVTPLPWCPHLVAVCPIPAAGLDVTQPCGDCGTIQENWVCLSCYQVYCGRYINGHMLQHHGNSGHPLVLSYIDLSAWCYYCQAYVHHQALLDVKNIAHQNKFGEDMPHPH
To be noted: at 10 µM.
In the case of `Cc1cccc(Nc2ccncc2S(=O)(=O)NC(=O)NC(C)C)c1`, the inhibition turned out to be -9.9%.

Regarding `CN1CCN(c2ccc(/C=C(\C#N)c3ccccc3Br)cc2)CC1`, the inhibition came out at -8.48%.

For `CN(CCCN1c2ccccc2CCc2ccccc21)CC(=O)c1ccc(Cl)cc1`, the inhibition amounted to 35.1%.

For the molecule `CCCCCNCC(N)=O`, the inhibition was determined as 19.9%.

Take `Cn1nnc(-c2ccc(-c3ccc(N4C[C@H](CO)OC4=O)cc3F)cn2)n1`: the inhibition stood at 67.9%.

Regarding `COc1ccc2c(c1)-c1nn(CCCN(C)C)c3ccc([N+](=O)[O-])c(c13)N2`, the inhibition was determined as 9.03%.

`Clc1ccc(CCCOCCCN2CCCCC2)cc1`: the inhibition came to 4.84%.

Regarding `O=C(c1ccc(/C=C/c2n[nH]c3ccccc23)cc1)N1CCNCC1`, the inhibition was found to be 94.8%.

As for `O=C(Nc1cccc2cccnc12)c1ccc(N2C(=O)[C@@H]3[C@H](C2=O)[C@@H]2C=C[C@H]3C2)cc1`, the inhibition worked out at 56.2%.

With `Nc1nc(Nc2ccc(S(N)(=O)=O)cc2)nn1C(=O)c1c(F)cccc1F`, the inhibition was 38.5%.

Take `CCCCn1ccc(N2CCC(c3ccccc3)CC2)c(Cl)c1=O`: the inhibition was 59.9%.

Consider `CCCCCCCCNC(=O)/C(C#N)=C/c1cn(CCCN(C)C)c2ccccc12`, for which the inhibition is 7.03%.

Take `CCOc1ccc2nc(S(N)(=O)=O)sc2c1`: the inhibition is 25.8%.

Regarding `OC[C@H]1O[C@@H](Oc2cc3c(O)cc(O)cc3[o+]c2-c2ccc(O)c(O)c2)[C@H](O)[C@@H](O)[C@@H]1O`, the inhibition is 27.8%.

As to `CCOc1cc2ncc(C#N)c(Nc3ccc(OCc4cccc(F)c4)c(Cl)c3)c2cc1NC(=O)/C=C/CN(C)C`, the inhibition was determined as -4.4%.

Turning to `CCN1CCCC1CNC(=O)c1cc(S(=O)(=O)CC)c(N)cc1OC` (stereo not drawn), the inhibition is -7.98%.

Turning to `Nc1ccc(C(=O)NCC(=O)O)cc1`, the inhibition was 6.74%.

Take `Cc1ccc2c(c1CCC(=O)O)CC[C@@H](NS(=O)(=O)c1ccc(Cl)cc1)C2`: the inhibition came to -3.38%.

For the molecule `CCC(=O)c1cc(-c2ccc(Cl)cc2)n(-c2ccc(S(N)(=O)=O)cc2)c1C`, the inhibition worked out at 23.3%.

Turning to `O=C1NC(c2cccc([N+](=O)[O-])c2)=CCN1c1ccccc1O`, the inhibition is 31.3%.

Regarding `Cn1c(NCCN(CCO)CCCc2ccc([N+](=O)[O-])cc2)cc(=O)n(C)c1=O`, the inhibition was 7.31%.

For `N[C@@H](CCNCc1ccc(Cl)cc1)C(=O)N1CCCCC1`, the inhibition is 0.96%.

In the case of `CCCn1c(=O)c2[nH]cnc2n(-c2ccc(Cl)cc2)c1=O`, the inhibition is 20.4%.

As to `C[C@@H]1CC(=O)c2c(ccc3c2C(=O)c2cccc(O)c2C3=O)C1`, the inhibition was found to be 113%.

For `C#C[C@]1(OC(C)=O)CC[C@H]2[C@@H]3CCC4=C/C(=N/O)CC[C@@H]4[C@H]3CC[C@@]21CC`, the inhibition came out at 102%.

For the molecule `CC(=O)OCC(=O)NCCCOc1cccc(CN2CCCCC2)c1`, the inhibition is 14.5%.

With `CC(C)(O)c1coc(S(=O)(=O)NC(=O)Nc2c3c(cc4c2CCC4)CCC3)c1`, the inhibition worked out at -9.36%.

As to `O=C(Nc1cccc(Nc2ncc(Br)c(NCCc3cnc[nH]3)n2)c1)N1CCCC1`, the inhibition was 41.2%.

For the molecule `CCCCOc1ccc(C(=O)CCN2CCCCC2)cc1`, the inhibition came out at 4.77%.

With `CO[C@@H]1[C@H](OC(=O)/C=C/C=C/C=C/C=C/C(=O)O)CC[C@]2(CO2)[C@H]1[C@@]1(C)O[C@@H]1CC=C(C)C`, the inhibition came to 3.49%.

For `COc1ccc(F)c(F)c1C(=O)c1cnc(NC2CCN(S(C)(=O)=O)CC2)nc1N`, the inhibition stood at -5.57%.

Take `N#Cc1c(N)nc(SCc2ncc[nH]2)c(C#N)c1-c1ccc(O)cc1`: the inhibition was 54.7%.

For `CCC(CC)(NC(=O)C(C)C)C(=O)N[C@@H](CCCNC(=N)N)C(=O)NC1(C(=O)NC(c2ccc(F)cc2)c2ccc(F)cc2)CCCC1`, the inhibition is 22%.

With `COC(=O)c1csc(C(=O)c2c[nH]c3ccccc23)n1`, the inhibition stood at 47.6%.

`O=C(/C=C/c1cccnc1)NCCCCC1CCN(C(=O)c2ccccc2)CC1`: the inhibition was -0.26%.

Take `Oc1ccc(OCc2ccccc2)cc1`: the inhibition came out at 98.1%.

Turning to `Fc1ccc(-c2c3cccc(C(F)(F)F)c3nn2Cc2ccc(F)cc2Cl)cc1`, the inhibition is 2.87%.

For the molecule `O=C(Nc1ccccc1-c1cn2c(CN3CCNCC3)csc2n1)c1cnc2ccccc2n1`, the inhibition was 55.6%.

On to `O=C(CN1CCNCC1)NC1CCCCC1`, for which the inhibition is 18.3%.

Consider `CCC(C)(CN(C)C)OC(=O)c1ccccc1` (stereo not drawn), for which the inhibition is 12.2%.

Regarding `O=C(N[C@@H]1CC[C@@H](c2cccc(F)c2F)CN(CC(F)(F)F)C1=O)N1CCC(n2c(=O)[nH]c3ncccc32)CC1`, the inhibition was found to be 21.5%.

Take `Cc1cc(Cn2cnc3c2C[C@@H](C(=O)O)N(C(=O)C(c2ccccc2)c2ccccc2)C3)ccc1N(C)C`: the inhibition was 17.5%.

For the molecule `CC(C)(C)c1ccc(NC(=O)N2CCN(c3ncccc3Cl)CC2)cc1`, the inhibition was found to be 24.7%.

Regarding `Cc1nc(-c2ccc(OCC(C)C)c(C#N)c2)sc1C(=O)O`, the inhibition amounted to 94.2%.

For the molecule `S=C(NCCc1ccccn1)Nc1ccc(Br)cn1`, the inhibition is 8.48%.

With `C=C1/C(=C\C=C2/CCC[C@]3(C)[C@@H]([C@H](C)CC[C@@H](O)C(C)C)CC[C@@H]23)C[C@@H](O)C[C@@H]1O`, the inhibition came out at 24.3%.

Regarding `C1CCN2C[C@H]3C[C@H](CN4CCCC[C@@H]34)[C@H]2C1`, the inhibition is 30.9%.

Regarding `CC(=O)O[C@H]1CC[C@@]2(C)C(=CC[C@@H]3[C@@H]2CC[C@]2(C)C(c4cccnc4)=CC[C@@H]32)C1`, the inhibition is 15.8%.

Consider `C[C@@H](O)[C@H]1C(=O)N2C(C(=O)O)=C(S[C@@H]3CN[C@H](C(=O)Nc4cccc(C(=O)O)c4)C3)[C@H](C)[C@H]12`, for which the inhibition is 29.2%.

For `CCOC1O[C@H]([C@@H](COCc2ccccc2)OCc2ccccc2)[C@H](OCc2ccccc2)[C@H]1O` (stereo partly drawn), the inhibition is 29.1%.

Regarding `O=C1OC2(c3cc(I)c(O)c(I)c3Oc3c2cc(I)c(O)c3I)c2c(Cl)c(Cl)c(Cl)c(Cl)c21`, the inhibition is 69.2% and 74.6%.

`COc1ccc(C(=O)NCc2cccnc2)cc1C(=O)NCc1cccnc1`: the inhibition was found to be 11.5%.

Turning to `CC1(C)S[C@@H]2[C@H](/N=C/N3CCCCCC3)C(=O)N2[C@H]1C(=O)O`, the inhibition came to 7.48%.

For the molecule `O=C(/C=C/c1ccc2c(c1)OCO2)N1CCCCC1`, the inhibition is 97.2%.

Regarding `O=C1C[C@@H](c2ccc(O)cc2)Oc2cc(O)ccc21`, the inhibition is -5.99%.

In the case of `CCc1cnc(N2CCC(c3nc(COc4ccc(-n5cnnn5)cc4)cs3)CC2)nc1`, the inhibition came out at 14.7%.

On to `CCCC1C(=O)N2C(N(C)C)=Nc3ccc(C)cc3N2C1=O` (stereo not drawn), for which the inhibition was found to be 67.9%.

Consider `CC(C)=CCC[C@](C)(O)[C@@H]1CC=C(C)CC1`, for which the inhibition is 18.6%.

For the molecule `Cc1c(-c2ccc(O)cc2)n(Cc2ccc(OCCN3CCCCCC3)cc2)c2ccc(O)cc12`, the inhibition came out at 86.2%.

For `O=C(O)COc1cccc(-c2ocnc2-c2nc(-c3ccccc3)c(-c3ccccc3)o2)c1`, the inhibition is -1.23%.

Regarding `Cc1c(-c2ccc(-c3ccccc3F)cc2)nc2ccc(F)cc2c1C(=O)O`, the inhibition was -9.14%.

For the molecule `COC1=C2C[C@@H](C)C[C@H](OC)[C@H](O)[C@@H](C)/C=C(\C)[C@H](OC(N)=O)[C@@H](OC)/C=C\C=C(/C)C(=O)NC(=CC1=O)C2=O`, the inhibition is 19.3%.

As for `CCOC(=O)c1ccc(C#Cc2ccc3c(c2)C(C)(C)CCS3)nc1`, the inhibition came out at 22.8%.

As to `CCc1nc(-c2cccc(C)c2)c(-c2ccnc(NC(=O)c3ccccc3)c2)s1`, the inhibition was 15.3%.

For the molecule `CN1CCN2c3c(cccc31)[C@@H]1CN(CCCC(=O)c3ccc(F)cc3)CC[C@@H]12`, the inhibition was -3.09%.

On to `CCOC(=O)C1=CCCC[C@H]1S(=O)(=O)Nc1ccc(F)cc1Cl`, for which the inhibition is -6.94%.

Regarding `O=c1cc(-c2ccccc2)oc2cc(O)c(O)c(O)c12`, the inhibition amounted to 99.6%.

Regarding `Nc1nc2c(c(N3CCNCC3)n1)CCC1=C2[C@@H]2CCCC[C@@H]2O1`, the inhibition came out at -3.26%.
